# According to the OligoGym collection:
# Molecular target: SLC12A6
# Experiment: pooled miR-30 sensor sort-seq; sequence = guide strand
# Details: shRNA
# Note: reference of the scale not given here.
row,Sequence,sensor-assay potency score (higher = more potent)
1,TTACTCGGGAACTAGATCGAGA,-0.428
2,TAGCTTGTAGCAGCCTCGGTGC,-1.11
3,TTGTCTCTGAGAACAACCCCTT,-0.146
4,TATTGAGATAAGCATTTCGAGC,-1.39
5,TACTGTTGTCTTCTAATTGGGC,-0.548
6,TTGTTAACTATAACCTCGTTGA,-0.0795
7,TGTACTTGTAGATCATACCAGC,-0.605
8,TTTTTGAAGAAGTAGAGGCTGC,0.521
9,TAAGTCTTCATCTAGTTTCAGT,-0.702
10,TATCAAAATATTCATCTCCTTC,-0.342
11,TTTTAGTGTGTGGAGGTCCTTC,-0.634
12,TTCTTTAGTAAGATGAAGCTGT,0.156

# Molecular target: SLC13A5
# Experiment: as above
# Details: shRNA
row,Sequence,sensor-assay potency score (higher = more potent)
1,TTTAAAATTGAATCTCATGTAA,-0.532
2,TTTAATGAGAGCAAGAGCTGGA,0.762
3,TTGTCTCTCATGTCTGTCTCTT,-0.189
4,TTGACAGCCAAAAACACACAGA,-0.786
5,TTTTTCTTGCTCTCTAGCCCGC,-0.694
6,TATGACTCCTGTTTTCACCATG,-1.13
7,TACACAACCTCTTCCGCTCTTG,-0.374
8,TTGTCCACCAGCTCCAGGCCGG,-0.842
